For some of these results: Results with a measured potency or affinity are listed apart.

What all share (set-up): scale not given: direction of the effect not stated beside the values
In assay [1] the target is Protein translocase subunit SecA (Escherichia coli (strain K12)) (UniProt P10408). Kind of assay: Assay to Identify E. coli SecA ATPase Inhibitors. The format is functional. The note with it: 30 µM.
In assay [2] the target is T1, Ubiquitin-activating enzyme e1, putative (Leishmania donovani (strain BPK282A1)) (UniProt E9BSI1).
T1 sequence (whole entry): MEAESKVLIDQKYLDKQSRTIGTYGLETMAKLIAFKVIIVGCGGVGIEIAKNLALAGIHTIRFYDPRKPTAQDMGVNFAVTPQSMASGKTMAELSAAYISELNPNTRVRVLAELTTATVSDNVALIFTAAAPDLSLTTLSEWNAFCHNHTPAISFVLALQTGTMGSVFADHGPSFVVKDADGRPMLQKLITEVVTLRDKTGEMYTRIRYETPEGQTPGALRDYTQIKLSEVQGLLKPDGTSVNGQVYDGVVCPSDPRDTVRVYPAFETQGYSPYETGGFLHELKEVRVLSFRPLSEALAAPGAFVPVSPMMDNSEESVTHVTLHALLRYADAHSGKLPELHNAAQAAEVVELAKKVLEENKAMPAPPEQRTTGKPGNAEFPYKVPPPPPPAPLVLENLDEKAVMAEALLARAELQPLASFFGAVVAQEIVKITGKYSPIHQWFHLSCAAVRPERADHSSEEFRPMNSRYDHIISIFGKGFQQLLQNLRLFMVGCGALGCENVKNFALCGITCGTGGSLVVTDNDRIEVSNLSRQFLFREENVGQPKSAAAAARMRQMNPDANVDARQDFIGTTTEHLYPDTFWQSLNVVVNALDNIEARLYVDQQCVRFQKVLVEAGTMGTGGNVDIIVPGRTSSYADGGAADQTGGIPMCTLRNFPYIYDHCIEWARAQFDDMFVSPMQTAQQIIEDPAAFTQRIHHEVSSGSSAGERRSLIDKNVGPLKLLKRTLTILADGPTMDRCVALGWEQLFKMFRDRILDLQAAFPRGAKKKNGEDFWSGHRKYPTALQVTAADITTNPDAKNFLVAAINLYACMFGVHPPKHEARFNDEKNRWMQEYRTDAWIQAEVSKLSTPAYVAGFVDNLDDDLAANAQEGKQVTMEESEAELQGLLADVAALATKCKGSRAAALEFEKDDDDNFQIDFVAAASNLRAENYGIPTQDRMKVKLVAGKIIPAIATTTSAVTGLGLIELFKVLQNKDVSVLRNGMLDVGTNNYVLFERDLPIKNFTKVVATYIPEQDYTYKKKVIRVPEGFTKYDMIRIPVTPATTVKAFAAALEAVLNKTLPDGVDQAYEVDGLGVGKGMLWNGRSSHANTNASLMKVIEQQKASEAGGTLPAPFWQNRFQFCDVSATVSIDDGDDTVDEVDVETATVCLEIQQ
Kind of assay: Leishmania donovani Ubiquitin Activating Enzyme (LdE1). Format: functional. The note with it: 30 µM.

The target in assay [3] is AMP-activated protein kinase, AMPK (Homo sapiens) (UniProt P54646+O43741+P54619+Q9UGJ0+Q9Y478+Q13131+Q9UGI9). Kind of assay: AMP-dependent Kinase enzyme assay. An in vitro enzyme assay that detects ADP turnover that is directly proportional to AMPK activity. This uses naive AMPK that is activated during the assay with MK-8722. The format is functional. The note with it: 30 µM.

The target in assay [4] is Sialic acid-binding Ig-like lectin 9 (Homo sapiens) (UniProt Q9Y336). In words: Hs-Siglec9 ALPHAscreen SOP 20170721. The conditions noted are these: 10 µM. A general note: Bead proximity is the source of the signal in Alpha formats.
Sialic acid-binding Ig-like lectin 9 (Homo sapiens), sequence (Q9Y336 whole entry): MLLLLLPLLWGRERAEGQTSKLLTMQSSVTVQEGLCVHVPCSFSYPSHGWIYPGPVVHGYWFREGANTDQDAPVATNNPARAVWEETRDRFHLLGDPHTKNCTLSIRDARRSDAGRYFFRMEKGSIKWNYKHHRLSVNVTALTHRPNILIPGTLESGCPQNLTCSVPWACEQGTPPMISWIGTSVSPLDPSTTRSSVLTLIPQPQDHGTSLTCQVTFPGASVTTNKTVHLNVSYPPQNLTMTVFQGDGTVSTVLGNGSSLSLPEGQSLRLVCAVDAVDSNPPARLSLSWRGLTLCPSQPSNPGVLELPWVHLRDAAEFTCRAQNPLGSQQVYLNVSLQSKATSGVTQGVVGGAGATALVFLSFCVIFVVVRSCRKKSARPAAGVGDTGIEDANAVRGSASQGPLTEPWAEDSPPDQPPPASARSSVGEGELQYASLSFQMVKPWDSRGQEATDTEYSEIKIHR
In assay [5] the test system is Trypanosoma cruzi. In words: Trypanosoma cruzi phosphomannomutase and mannose-1-phosphate guanylyltransferase assay. Format: functional. The conditions noted are these: 10 µM.
The target of assay [6] is T2, Arginase-2, mitochondrial (Homo sapiens) (UniProt P78540).
T2 sequence (whole entry): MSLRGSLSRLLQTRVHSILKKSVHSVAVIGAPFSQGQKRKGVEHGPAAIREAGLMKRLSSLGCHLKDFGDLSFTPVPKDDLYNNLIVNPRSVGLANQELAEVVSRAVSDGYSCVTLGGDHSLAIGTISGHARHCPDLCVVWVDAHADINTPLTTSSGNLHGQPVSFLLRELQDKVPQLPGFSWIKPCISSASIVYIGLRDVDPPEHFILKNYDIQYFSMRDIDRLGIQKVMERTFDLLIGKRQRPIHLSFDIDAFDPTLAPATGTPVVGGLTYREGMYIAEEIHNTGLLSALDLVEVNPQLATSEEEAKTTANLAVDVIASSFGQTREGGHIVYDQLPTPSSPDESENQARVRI
In words: in vitro enzyme assay to detect the production of urea directly proportional to the activity of Arginase II. Note: in the data most compounds retested in dose-response had high values. The format is functional. The note with it: 33.3 µM.

Assay [7] concerns the target T3, Proteasome subunit beta (Trypanosoma cruzi) (UniProt O96673).
T3 sequence (whole entry): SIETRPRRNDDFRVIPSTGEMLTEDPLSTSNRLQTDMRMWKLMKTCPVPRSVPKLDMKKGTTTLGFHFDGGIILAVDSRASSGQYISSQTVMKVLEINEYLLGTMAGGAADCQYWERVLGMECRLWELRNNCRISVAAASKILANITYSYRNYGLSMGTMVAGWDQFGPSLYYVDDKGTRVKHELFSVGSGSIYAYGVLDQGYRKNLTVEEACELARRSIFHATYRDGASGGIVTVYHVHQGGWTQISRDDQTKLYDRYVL
Kind of assay: Trypanosoma cruzi proteasome chymotrypsin-like activity (TcProtChymo) assay. Note: in the data most compounds retested in dose-response had high values. The format is functional. The conditions noted are these: 9.37 µM.

Assay [8] is filed under the species Homo sapiens. Kind of assay: To identify inhibition of the IFN signalling (Jak-Stat) pathway via expression of an eGFP reporter gene under the control of an IFN-stimulated response element (ISRE) containing MxA promoter. The format is functional. The note with it: 30 µM. For orientation: In a reporter assay the amount or activity of a reporter protein is the signal.

The target in assay [9] is T4, Tyrosyl-tRNA synthetase, putative (Trypanosoma cruzi (strain CL Brener)) (UniProt Q4DSP6).
T4 sequence (whole entry): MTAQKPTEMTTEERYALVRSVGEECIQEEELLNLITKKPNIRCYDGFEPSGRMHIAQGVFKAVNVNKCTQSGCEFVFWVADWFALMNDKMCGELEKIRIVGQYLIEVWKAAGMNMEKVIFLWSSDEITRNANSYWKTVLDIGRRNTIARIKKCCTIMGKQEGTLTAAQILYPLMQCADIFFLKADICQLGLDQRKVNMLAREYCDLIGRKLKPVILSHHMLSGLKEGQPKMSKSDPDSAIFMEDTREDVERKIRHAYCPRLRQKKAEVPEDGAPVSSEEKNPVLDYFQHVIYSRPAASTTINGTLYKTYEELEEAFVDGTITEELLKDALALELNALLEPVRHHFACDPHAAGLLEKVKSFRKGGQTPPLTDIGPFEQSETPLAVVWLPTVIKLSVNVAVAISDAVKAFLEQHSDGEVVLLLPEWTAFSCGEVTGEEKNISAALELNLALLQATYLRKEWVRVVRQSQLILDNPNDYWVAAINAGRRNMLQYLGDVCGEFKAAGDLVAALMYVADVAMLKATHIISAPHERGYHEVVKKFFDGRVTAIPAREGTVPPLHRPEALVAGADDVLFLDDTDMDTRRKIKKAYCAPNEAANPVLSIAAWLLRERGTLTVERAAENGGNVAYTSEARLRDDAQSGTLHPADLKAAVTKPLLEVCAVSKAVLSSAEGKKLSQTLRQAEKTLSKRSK
Kind of assay: Trypanosoma cruzi tyrosyl tRNA synthetase (TcYRS) _High Tyrosine SOP. Note: in the data most compounds retested in dose-response had high values. The note with it: 30 µM. The format is functional.

Assay [10] concerns the target T4, Tyrosyl-tRNA synthetase, putative (Trypanosoma cruzi (strain CL Brener)). In words: Trypanosoma cruzi tyrosyl tRNA synthetase (TcYRS) SOP. Format: functional. The conditions noted are these: 30 µM.
Assay [11] has as its target Chromo domain-containing protein 1 (Saccharomyces cerevisiae (strain ATCC 204508 / S288c) (Baker's yeast)) (UniProt P32657). In words: ScCHD-1 Enzyme Inhibition Assay. Note: in the data most compounds retested in dose-response had high values. Format: functional. The conditions noted are these: 30 µM.

Protein translocase subunit SecA (Escherichia coli (strain K12)), sequence (P10408 whole entry): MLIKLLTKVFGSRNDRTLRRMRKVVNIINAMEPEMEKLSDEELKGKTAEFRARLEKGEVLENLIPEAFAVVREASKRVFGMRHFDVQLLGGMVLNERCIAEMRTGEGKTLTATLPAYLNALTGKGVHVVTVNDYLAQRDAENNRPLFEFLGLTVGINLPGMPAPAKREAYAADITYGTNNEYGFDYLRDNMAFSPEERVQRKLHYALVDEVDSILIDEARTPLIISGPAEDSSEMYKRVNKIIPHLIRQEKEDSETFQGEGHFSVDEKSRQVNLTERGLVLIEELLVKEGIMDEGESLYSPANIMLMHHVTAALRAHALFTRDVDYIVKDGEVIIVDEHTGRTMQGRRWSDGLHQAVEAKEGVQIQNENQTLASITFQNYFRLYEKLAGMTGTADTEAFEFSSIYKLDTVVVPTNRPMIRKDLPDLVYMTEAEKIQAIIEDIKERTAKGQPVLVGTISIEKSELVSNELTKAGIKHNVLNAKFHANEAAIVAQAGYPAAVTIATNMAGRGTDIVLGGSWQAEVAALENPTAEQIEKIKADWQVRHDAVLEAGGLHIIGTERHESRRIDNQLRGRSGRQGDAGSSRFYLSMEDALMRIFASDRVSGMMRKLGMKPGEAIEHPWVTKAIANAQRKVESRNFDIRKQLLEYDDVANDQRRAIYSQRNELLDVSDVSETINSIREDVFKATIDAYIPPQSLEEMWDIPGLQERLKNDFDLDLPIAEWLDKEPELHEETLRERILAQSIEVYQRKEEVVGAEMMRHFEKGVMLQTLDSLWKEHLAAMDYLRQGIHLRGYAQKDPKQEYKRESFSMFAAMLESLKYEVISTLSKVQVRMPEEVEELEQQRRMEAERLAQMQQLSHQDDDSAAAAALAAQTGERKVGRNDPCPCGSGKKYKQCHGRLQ
Chromo domain-containing protein 1 (Saccharomyces cerevisiae (strain ATCC 204508 / S288c) (Baker's yeast)), sequence (P32657 whole entry, the tested form may be a part): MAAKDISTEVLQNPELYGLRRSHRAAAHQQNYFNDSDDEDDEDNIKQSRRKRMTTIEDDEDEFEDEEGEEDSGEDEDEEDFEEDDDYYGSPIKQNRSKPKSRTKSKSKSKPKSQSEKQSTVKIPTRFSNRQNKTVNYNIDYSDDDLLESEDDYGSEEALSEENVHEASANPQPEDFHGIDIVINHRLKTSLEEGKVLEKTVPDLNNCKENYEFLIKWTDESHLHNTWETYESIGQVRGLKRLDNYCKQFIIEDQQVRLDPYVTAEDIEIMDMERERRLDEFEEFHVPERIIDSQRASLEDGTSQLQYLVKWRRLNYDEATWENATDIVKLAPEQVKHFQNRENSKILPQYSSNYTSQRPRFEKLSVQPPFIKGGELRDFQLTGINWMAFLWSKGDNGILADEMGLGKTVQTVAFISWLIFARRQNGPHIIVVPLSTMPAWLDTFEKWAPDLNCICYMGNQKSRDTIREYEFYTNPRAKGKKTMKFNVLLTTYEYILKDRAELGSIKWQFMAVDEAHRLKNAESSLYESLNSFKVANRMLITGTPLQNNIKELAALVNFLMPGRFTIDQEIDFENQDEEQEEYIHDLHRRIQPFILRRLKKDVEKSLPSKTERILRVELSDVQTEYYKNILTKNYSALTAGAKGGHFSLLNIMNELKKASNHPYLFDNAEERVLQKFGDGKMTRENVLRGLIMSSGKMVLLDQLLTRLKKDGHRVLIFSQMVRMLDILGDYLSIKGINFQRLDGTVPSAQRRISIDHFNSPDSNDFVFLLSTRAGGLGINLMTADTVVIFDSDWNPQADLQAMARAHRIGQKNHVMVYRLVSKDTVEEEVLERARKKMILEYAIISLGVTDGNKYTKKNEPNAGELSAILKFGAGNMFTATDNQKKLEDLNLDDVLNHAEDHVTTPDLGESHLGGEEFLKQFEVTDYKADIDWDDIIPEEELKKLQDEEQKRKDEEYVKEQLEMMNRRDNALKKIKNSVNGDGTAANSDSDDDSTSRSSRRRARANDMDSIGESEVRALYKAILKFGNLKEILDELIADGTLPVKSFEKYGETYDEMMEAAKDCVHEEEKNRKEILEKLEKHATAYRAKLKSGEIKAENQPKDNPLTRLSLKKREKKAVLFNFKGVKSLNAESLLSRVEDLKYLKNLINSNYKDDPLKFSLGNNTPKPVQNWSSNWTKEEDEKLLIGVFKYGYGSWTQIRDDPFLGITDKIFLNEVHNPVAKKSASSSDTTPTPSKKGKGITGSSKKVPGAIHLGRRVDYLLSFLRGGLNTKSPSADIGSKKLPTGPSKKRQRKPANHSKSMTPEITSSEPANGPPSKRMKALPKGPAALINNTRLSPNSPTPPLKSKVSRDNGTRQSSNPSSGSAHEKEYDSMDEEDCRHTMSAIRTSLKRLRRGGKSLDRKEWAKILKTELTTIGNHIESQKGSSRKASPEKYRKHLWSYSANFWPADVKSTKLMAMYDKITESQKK

In the case of `CCc1nnc2n1CC(CNCc1ccncc1)CC2` (stereo unspecified), the Percent Effect in assay [1] is 1.7%; in assay [2] it was 4.17%; in assay [3], -9.25%; in [4] it was -5.88%; in assay [5], -3.6%; in assay [6], 5.3%. The Percent Effect was 19.6% in assay [7]; -6.46% in [8]; 5.26% in [9]; 0% in assay [10]; -3.45% in assay [11].
For `O=C(C1CCS(=O)(=O)C1)N1CCN(c2cnccn2)CC1` (stereo unspecified), the Percent Effect in assay [1] was -5.3%; in [2] it was 16.2%; in [3] it was -5.15%; in assay [4] it was -2.95%; in assay [5] it was -7.52%; in [6] it was 0.185%. In addition, the Percent Effect in assay [7] was 6.46%; in [8], 14.3%; in assay [9], 5.94%; in assay [10] it was 15.8%; in [11], -4.21%.
With `c1nc2n(n1)CC(NCc1nc(-c3ccsc3)no1)CC2` (stereo unspecified), the Percent Effect in assay [1] is -3.43%; in [2], 0%; in assay [3], -5.33%; in assay [4], -3.06%; in assay [5], -1.02%; in assay [6] it was -0.554%. Besides, the Percent Effect is -5.92% in [7]; 4.74% in assay [8]; 2.97% in [9]; 6.1% in assay [10]; 7.25% in assay [11].
Turning to `C=Cn1ncc(CN2C[C@@H]3CCCN3C[C@@H]2Cc2ccccc2)c1C`, the Percent Effect in [1] is -3.58%; in [2], 4.05%; in assay [3], 3.48%; in assay [4], 4.39%; in assay [5] it was 2.37%; in assay [6] it was 0.696%. Also, the Percent Effect is 11.2% in assay [7]; 26.4% in assay [8]; 6.45% in [9]; 14.3% in assay [10]; -13% in assay [11].
As to `c1ccc(-n2cc(CN3CCCC(Cn4cncn4)C3)nn2)cc1` (stereo unspecified), the Percent Effect was -2.56% in assay [1]; 3.8% in assay [2]; 7.41% in assay [3]; 3.66% in [4]; -3.79% in assay [5]; -0.215% in assay [6]. Moreover, the Percent Effect in assay [7] was 15.4%; in assay [8], 12.2%; in [9] it was 7.29%; in assay [10], 12.7%; in assay [11] it was -25.5%.
As for `O=C(NCCN1CCOCC1)c1ccc(-n2ccc3ccccc32)s1`, the Percent Effect in assay [1] is -2.64%; in assay [2], 10.4%; in assay [3], 4.76%; in assay [4], -1.07%; in assay [5] it was 1.08%; in assay [6] it was -3.23%. For the same compound, the Percent Effect in assay [7] is 8.01%; in assay [8], 28.5%; in assay [9] it was 3.17%; in assay [10], 11.5%; in assay [11] it was -7.3%.
In the case of `O=C(Nc1cccc(Cl)c1)c1nn(C2CCS(=O)(=O)C2)c2c1CCCC2` (stereo unspecified), the Percent Effect was -5% in assay [1]; -7.89% in [2]; 10.5% in assay [3]; 6.51% in [4]; -1.27% in [5]; -3.55% in assay [6]. Besides, the Percent Effect in [7] was 12.4%; in [8], -5.46%; in assay [9], -1.06%; in assay [10], 2.6%; in assay [11], -5.58%.
`CN(C)c1cc(C(=O)NCCc2nnc(-c3ccco3)[nH]2)ccn1`: the Percent Effect is -2.63% in [1]; 2.63% in assay [2]; 0.765% in assay [3]; -1.33% in [4]; -2.63% in assay [5]; -4.73% in assay [6]. Moreover, the Percent Effect in assay [7] was 5.46%; in assay [8], 0.0854%; in assay [9], 4.25%; in assay [10], 10.4%; in assay [11] it was -3.29%.
On to `CCNC(c1cccnc1)c1ccc(F)c(F)c1` (stereo unspecified), for which the Percent Effect is -1.6% in assay [1]; -1.27% in [2]; 6.62% in [3]; 2.25% in assay [4]; -0.923% in assay [5]; 4.09% in assay [6]. The Percent Effect in [7] was 5.66%; in [8], 5.14%; in assay [9], 1.04%; in assay [10] it was -5.06%; in [11] it was -14.2%.
Consider `O=c1ccc2c(n1CCN1CCCC1)CCN(Cc1ccoc1)CC2`, for which the Percent Effect was -1.68% in assay [1]; 8.22% in assay [2]; -4.13% in assay [3]; 13.3% in assay [4]; 7.94% in assay [5]; -9.58% in [6]. Moreover, the Percent Effect in assay [7] was 10.7%; in assay [8] it was 19.6%; in [9] it was 8.33%; in assay [10] it was 13.6%; in assay [11], -2.06%.
Regarding `CNC(=O)CCNC(=O)c1cccc(Cn2nc(C)cc2C)c1`, the Percent Effect is -1.98% in [1]; 4.17% in assay [2]; 1.31% in assay [3]; 2.11% in assay [4]; 5.15% in assay [5]; -3.09% in assay [6]. The Percent Effect in [7] is 10.7%; in assay [8], 15.9%; in [9], 6.32%; in assay [10] it was 7.69%; in assay [11] it was -5.17%.

For the origin of these results see ChEMBL document CHEMBL3988442, “University of Dundee, Small-Polar-MMV Screening Library” (2021).
